# A selection follows.
# aSyn UTR act – Activators via SNCA 5'UTR binding, MLPCN. AID 1814, 2009. activity score, % (tested at 7.5 µM), hits read low. 300,000 tested, 7.1% active. alpha-synuclein 5'UTR reporter, activators screen; in the data active means activity score below about -60%
# A number is an active result; – = inactive.
SMILES,aSyn UTR act
CCc1ccc(-c2ccc(C(=O)O)cc2)nc1,-126.1
CCN(C(=O)c1ccco1)c1nnc(-c2ccc(OC)cc2)s1,-135.4
Cc1cccc(OCC(=O)Nc2cc(C)c(C)cc2O)c1,-112.1
CCCCOc1ccc(N2C(=O)CC(N(O)c3ccccc3)C2=O)cc1 (stereo unspecified),-85
O=C(Nc1ccc(Cl)c(Cl)c1)Nc1ccc(N2CCCC2)c(S(=O)(=O)Nc2ccccc2Cl)c1,–
COc1cc(C(=O)Nc2ccccc2C(=O)Nc2ccccn2)cc(OC)c1OC,-66.5
O=C(CCC(=O)Nc1ccccc1)N/N=C/c1ccc2c(c1)OCO2,-62.9
Cc1nc2c(-c3ccccc3)c(C)nn2c(N)c1-c1ccccc1,-137
O=C(/C=C/c1ccccc1)c1ccccc1,-105
O=C(CCSc1ccccc1)Nc1nc2c(s1)CCCC2,-85.6
Cc1cc(C(=O)NC2Cc3ccccc3C2)c(C)o1,-136.6
Cc1ccc(OCc2ccc([N+](=O)[O-])cc2)c([N+](=O)[O-])n1,-115
CC1C/C(=C/c2ccccn2)C(=O)/C(=C/c2ccccn2)C1 (stereo unspecified),–
Cc1cc(NCc2ccccn2)n2ncc(-c3ccccc3)c2n1,-155
O=C(Nc1ccc(-c2cn3ccccc3n2)cc1)c1cccs1,-129
Cc1ccccc1OCC(O)Cn1c(=N)n(Cc2ccccc2)c2ccccc21 (stereo unspecified),–
COc1ccc(/C=N/Nc2cc(N(C)C)nc(N(C)C)n2)cc1,-65
COc1cccc2cc(-c3ccnc(=S)[nH]3)oc12,-74.4
CCc1c(C)nc2cc(-c3ccccc3)[nH]n2c1=O,-110.0
COc1ccccc1-c1cc(C(=O)NC2CCCC2)no1,-97.6
CCOc1ccc(C(=O)N[C@H](C(=O)Nc2cccc(S(=O)(=O)N3CCCCC3)c2)C(C)C)cc1,–
O=C(Nc1ccc(NC(=O)c2ccco2)nc1)c1cccc(F)c1,-134.2
CN1/C(=C/C(=O)C2CCC2)Sc2ccccc21,-89
COCCNC(=S)N1CCC(C(=O)c2ccc3c(c2)OCCO3)CC1,-75
CC1CCN(C(=O)c2ccc(S(=O)(=O)Cc3ccccc3F)c([N+](=O)[O-])c2)CC1,-71
SMILES,aSyn UTR act
C#CCn1c(=NC(=O)c2ccc(Br)s2)sc2cccc(OC)c21,-113.0
N#C/C(=C\c1ccc(OCc2ccccc2)cc1)C(=O)Nc1ccc(C(=O)O)cc1,-96
CCc1cc2c(=O)c(-c3ccc4c(c3)OCCO4)coc2c(CN2CCCCC2C)c1O (stereo unspecified),-65
CC(=O)c1cnc2cc(-c3ccccc3)nn2c1C,-167.5
Cc1ccc(NC(=O)c2ccc(CSc3nnc(C)s3)cc2)cc1,-75.0
CC(=O)Nc1ccc2nc(SCC(=O)Nc3ccc(N4CCOCC4)c(Cl)c3)sc2c1,-142.4
O=c1oc2ccccc2cc1-c1nc2c(s1)CCc1ccccc1-2,-81.1
O=C(NCCCc1ccccc1)c1cccs1,-88
O=C(CSc1nnc(NC(=O)c2ccccc2Cl)s1)Nc1ccc2c(c1)oc1ccccc12,-144
Cc1ccc(N2CN=c3s/c(=C\c4ccccn4)c(=O)n3C2)cc1,-63
Cn1ncc(Cl)c(Oc2ccc(Cl)cc2)c1=O,-73
COc1ccc(C2=Nc3ccccc3OC2)cc1,-189
OC1CCCN(CC(O)COc2ccc(-c3ccccc3)cc2)C1 (stereo unspecified),-74
O=C(/C=C/c1ccc(F)cc1)N1CCCc2ccccc21,-64.9
O=C(CSc1ccccc1)Nc1ccc2c(c1)OCCO2,-63
C/C(=C\C(=O)c1ccccc1)Nc1ccc2c(c1)OCO2,-115.0
COc1cc(SC)ccc1C(=O)Nc1cccc(C)n1,-88
O=C(Nc1ccccc1)Nc1ccc2nnsc2c1,-145
O=C(NNC(=S)Nc1cccc(Cl)c1)c1ccccc1OC(F)F,-82.9
C/C(=N/NC(=O)c1ccoc1C)c1ccc(NC(=O)C2CCCC2)cc1,-120.9
COc1ccc(CNC(=O)Cn2cccc2C(=O)c2ccccc2C)cc1,-101
Cc1cc(C)nc(Sc2ncnc3c2oc2ccccc23)n1,-64.4
CCN(CC)S(=O)(=O)c1cc(NC(=O)Cn2ncc(Cl)c(Cl)c2=O)ccc1C,-99.2
O=C(N/N=C1\CCCCc2ccccc21)c1ccccn1,-91.8
COc1ccccc1C(=O)Nc1cc(-c2ccc(C)cc2)no1,-178
SMILES,aSyn UTR act
CC(=O)Oc1ccccc1-c1nc(/C=C/c2ccccc2)no1,-162.0
COc1ccc(CNC(=O)Cn2ncn3cccc3c2=O)cc1,-78
COc1ccc(N/C=C\C(=O)c2ccc3c(c2)OCO3)cc1,-264
O=C1CCCC/C1=C/Nc1ccc2c(c1)OCO2,-138.6
Cc1cc(C(=O)Nc2nc3ccc(S(C)(=O)=O)cc3s2)c(C)o1,-107.7
CC#CC(=O)N1CCC(n2nccc2NC(=O)c2ccc3c(c2)OCO3)CC1,-83.0
O=C(NCc1ccco1)C(=O)c1c[nH]c2ccccc12,-79.0
O=C(Nc1ccccc1)c1cc2n(n1)C(C(F)(F)F)CC(C1CC1)N2 (stereo unspecified),-168
Cc1ccc2nc(-c3ccc(-c4cccc(Cl)c4)cc3)c(NCc3ccccc3)n2c1,-68
O=C(Nc1ccccc1)N1CCc2ccccc2C1,-126
Fc1ccc(N/N=C/C=C/c2ccccc2)c(F)c1,-159
c1cncc(-c2nc3cc4ccccc4cc3[nH]2)c1,-79
CC(C)C1Oc2ccccc2C(=O)N(CC(=O)c2ccc3c(c2)OCCO3)C1=O (stereo unspecified),-224
CCN(CC)c1ccc(NC(=O)/C=C\c2ccccc2Cl)cc1,-190
CN(C)c1ccc(NC(=S)NC(=O)/C=C/c2ccc(Cl)cc2)cc1,-219
CCC(=O)Nc1sc(C(=O)Nc2ccccc2F)c(C)c1C(=O)OC,-64
NS(=O)(=O)c1ccc(N=Nc2ccc(O)c3ncccc23)cc1,–
Cc1cc(C)n(-c2ccc3cccc(NS(C)(=O)=O)c3n2)n1,–
Cc1c(OCC(=O)OC(C)(C)C)ccc2c3c(c(=O)oc12)CCC3,-62
Cc1ccc(-c2cc(C(=O)Nc3cccnc3)[nH]n2)c(O)c1C,-202
Cc1ccc(-n2[nH]c(C)c(C=NCc3ccncc3)c2=O)cc1,-65
CCN1/C(=C/c2ccc3cc(C)ccc3[n+]2CC)Sc2ccccc21,–
Nc1ccc(-c2nc3ncccc3o2)c(O)c1,-175.5
CCCS(=O)(=O)c1nc(S(=O)(=O)c2ccc(C)cc2)c(N2CCC(C(N)=O)CC2)s1,-75
Cc1ccc(-n2c(C)csc2=N)cc1,-175
SMILES,aSyn UTR act
N#C/C(=N\Nc1ccccc1F)C(=N)N1CCCCC1,-158
O=C(/C=C/c1cnc2ccccc2n1)NC12CC3CC(CC(C3)C1)C2,-139.6
C(=N\Nc1ccccn1)/c1c[nH]c2ccccc12,-114.4
CCC(C)NC(=O)c1cc2cc3ccc(OC)cc3nc2s1 (stereo unspecified),-130.7
CC(C)(C)C(=O)N1CCN(c2nc3ccc(Cl)cc3s2)CC1,-237.1
COc1ccc(N(C(=O)c2cc3ccccc3oc2=O)C2C=CS(=O)(=O)C2)cc1 (stereo unspecified),-61.8
CCOC(=O)c1cc(-c2ccc(C)cc2)nc2nc(SC)[nH]c(=O)c12,–
CCOc1ccc(C(=O)OCC(=O)c2c(N)n(C)c(=O)n(C)c2=O)cc1OCC,-118
O=C(CCCc1ccccc1)Nc1cccc([N+](=O)[O-])c1,-161
O=c1c(-c2ccc3c(c2)OCCO3)coc2c(CN3CCOCC3)c(O)ccc12,-94
O=C(Oc1c(CN2CCOCC2)cc(Cl)c2cccnc12)c1ccccc1Cl,–
CN(C)CCCNS(=O)(=O)c1ccc(N2CCC(c3ccc(Cl)cc3)=N2)cc1,-139

# Screening data from PubChem.
